# Measured values as given in PubChem BioAssay (NCI).
# This is part of a sample that, as a whole, favours compounds with a hit. Of some 83,000 tested, about 20% had one in any assay.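 Activity criterion: percent growth below 10, measured after cells in 96-well plates were exposed to a single compound concentration for 48 hours.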 Unmarked numbers belong to inactive results. Calls of active or inactive are those of the source.
# Test system: KM12 colon
# Test: NCI-60 one-dose screen, 48 h (100 = growth as untreated, 0 = no growth, -100 = all killed)
# Conditions: 10 µM unless noted
row,SMILES,growth
1,CCOC(=O)C1=C(C)NC(C)=C(C(=O)OCC)C1(C)C,118%
2,Cc1[nH]c2ccc(F)cc2c1CCNC(=O)C1CCN(C(=O)c2ccccc2)C1 (configuration not stated),102% [25 µM]
3,COc1ccc(C(=O)N2NC(=O)/C(=C/c3ccc(Br)cc3)N=C2c2ccccc2)cc1,99.6%
4,Cc1ccc(-c2cc3nc(-c4ccccc4)nc(C(Cl)Cl)n3n2)cc1,-83.6% (active)
5,O=C(Nc1cccc(-n2cc(-c3ccncc3)c(-c3ccc(Cl)c(O)c3)n2)c1)Nc1cccc(C(F)(F)F)c1,2.46% (active)
6,COC(OC)c1ccccc1,112%
7,COc1ccc(NC(=O)c2c(Nc3ccc(OC)cc3OC)n[nH]c2N)c(OC)c1,102%
8,CC(C)(C)n1cc(-c2ccnc(NCCCNS(=O)(=O)c3ccc(F)cc3)c2)c(-c2cccc(O)c2)n1,28.2%
9,O=C(C1=Cc2cc3ccccc3n2Cc2cnnn21)c1ccccc1,33.8%
10,N=C(N)c1ccc(-c2ccc(-c3cncc4ccccc34)s2)cc1F,-89.4% (active)
11,c1cc(C2=N[C@@H]3c4ccccc4C[C@@H]3O2)nc(C2=N[C@@H]3c4ccccc4C[C@@H]3O2)c1,103%
12,CN(C)c1oc(C2OC2c2ccccc2)nc1C#N (configuration not stated),103%
13,COc1cccc(-c2cc3c(O)cc(C#N)cc3[nH]2)c1,78.1%
14,c1ccc(-c2nc(N3CCNCC3)c3nc(-c4ccccc4)oc3n2)cc1,-86.1% (active)
15,CN(C[C@H]1Cc2c(cccc2N2CCN(Cc3ccccn3)CC2)CN1)[C@H]1CCCc2cccnc21,51.7%
16,COc1ccc(-n2c(=O)sc3c(Cl)nc(C)nc32)c(OC)c1,90%
17,O=C(Nc1ccc(Cl)c(Cl)c1)NS(=O)(=O)c1cnccc1Oc1ccc(F)cc1,48.7%
18,S=C(S)NCCc1c[nH]c2ccccc12,96.7%
19,COc1ccc(Nc2[nH]n3c(=O)cc(-c4ccccc4)nc3c2C(=O)Nc2ccc(C)cc2)c(OC)c1,106%

row,SMILES,growth
1,COc1ccc(-n2c(=S)sc3c(Cl)nc(C)nc32)c(OC)c1,25.4%
2,COc1ccc(-c2ccc(C)n2-c2ccc(-c3nc4ccccc4s3)cc2)cc1,86.3%
3,COc1cc(/C(C#N)=C/c2ccc3c(c2OC)OCO3)cc2c1OCO2,17.4%
4,Cc1ccc2ccccc2c1C[n+]1ccccc1,87.8%
5,COc1ccc(-c2ccc(-c3ccc(-c4ccc(C(=N)N)cc4)s3)s2)cc1OC,-42.5% (active)
6,O=c1ccn(-c2ncnc3nc[nH]c23)cc1,91.8%
7,CN(C[C@H]1Cc2c(cccc2N2CCN(c3ncccn3)CC2)CN1)[C@H]1CCCc2cccnc21,43.5%
8,COc1ccc(Nc2nn3c(-c4ccccc4)cc(-c4ccccc4)nc3c2C(N)=O)c(OC)c1,51.1%
9,COc1cc(-c2nn(-c3cccc(NC(=O)Nc4cccc(C(F)(F)F)c4)c3)cc2-c2ccncc2)ccc1Cl,-27.8% (active)
10,O=C1C2(c3ccccc3)C(c3ccccc3)=C(c3ccccc3)C1(c1ccccc1)C1CC=CC12 (configuration not stated),80%
11,CC(=O)Oc1csc(N(C(C)=O)c2cccc(C(F)(F)F)c2)n1,99.3%
12,COc1ccc(C2C=C(c3ccc(OC)c(OC)c3)N=C3SC=C(C)N32)c(Br)c1 (configuration not stated),107%
13,CCC(=O)OC1=CN2C(=NC(c3ccc(N)cc3)=CC2c2cc(OC)c(OC)c(OC)c2)S1 (configuration not stated),47.4%
14,C=C1CCC2C(C)(CO)C(O)CCC2(C)C1C/C=C1/C(=O)OCC1Oc1ccccc1C (configuration not stated),78.3%
15,CCCCCCCC/C=C/CCCCCCCC1=NC(C)(C)CN1C(C)(C)CO,-91.5% (active)
16,CN(C)c1cccc2c(S(=O)(=O)/N=C(\N)Nc3nc4ccccc4s3)cccc12,35.7%
17,N/C(=N\S(=O)(=O)c1ccccc1)Nc1nc2ccccc2s1,93%
18,COc1ccc(Nc2[nH]n3c(=O)cc(C)nc3c2C(N)=O)c(OC)c1,101%
